Measured values taken from ChEMBL document CHEMBL3988442, “University of Dundee, Small-Polar-MMV Screening Library” (2021).
Among all 48,000 compounds or so, about 13,000 (27%) showed an effect of 50% or more. The list shows a part of the results.

What follows are compounds tested on Wolbachia pipientis (assay: Anti-Wolbachia Cell-Based Screen). Details: 5 µM.
Type: functional
Set-up: scale not given: in the data most compounds retested in dose-response had high values
For `Cc1ccc(-c2nn(-c3cccc(F)c3)cc2CN(CCO)CCO)o1`, the “Percent Effect” value was 2.921%. With `Cc1cccc2[nH]c(C3CCCN(Cc4ccccc4C(=O)O)C3)nc12` (stereo not given) the “Percent Effect” value was 94.13%. With `CC(C)(C(=O)NCCCC(N)=O)c1cccc(Br)c1` the “Percent Effect” value was 6.793%. For `Cc1noc(C)c1CN(Cc1ccccc1)C(C)CN1CCOCC1` (stereo not given), the “Percent Effect” value was -1.266%. With `CSC(C)Cc1c(-c2ccccc2)ncn1CCCNc1cccnc1` (stereo not given) the “Percent Effect” value was -5.851%. `CCN1CC(C(=O)N2CCC(Oc3ccccc3Cl)CC2)CC1=O` (stereo not given) was tested, and the “Percent Effect” value was 19.99%. For `O=C(O)C(F)(F)F.c1ncn(Cc2cn3c(n2)CN(CC2CCCCC2)CC3)n1`, the “Percent Effect” value was -9.983%. `COc1c(F)cc(NC(=O)N2CCC(CSC)C2)cc1F` (stereo not given) was tested, and the “Percent Effect” value was -4.081%. In the case of `CN(C)c1ccc(C2CCN(c3cnccn3)CC2)nc1`, the “Percent Effect” value is reported as 110.3%. For `CN(C)C(=O)N1CCc2c(nnn2C)C1COCc1ccccc1` (stereo not given), the “Percent Effect” value was -4.916%. With `CC(=O)N1CCC2(CC1)CN(C(=O)c1ccc3c(c1)OCO3)C2` the “Percent Effect” value was -7.452%. `Cc1nc(C)n(C2CCCN(C(=O)COc3cccc(C#N)c3)C2)n1` (stereo not given) was tested, and the “Percent Effect” value was 83.98%. With `COCc1noc(C2(c3ccc(Cl)cc3)CCOCC2)n1` the “Percent Effect” value was 0.3658%. `Cc1cccc2c(=O)n(C(C)Cc3cccnc3)cnc12` (stereo not given) was tested, and the “Percent Effect” value was 5.15%. `COc1cccc(CNC(=O)N2CCN(Cc3cc(C)on3)CC2)c1` was tested, and the “Percent Effect” value was -11.4%. In the case of `CC(C)n1cc(C(=O)N2CCC(n3cc(C(C)(C)C)nn3)CC2)cn1`, the “Percent Effect” value is reported as 5.915%. `COc1ccccc1N1CC(NC(=O)Cn2cc(C)nn2)CC1=O` (stereo not given) was tested, and the “Percent Effect” value was 83.28%. `COc1ccc(C(=O)NCC(c2cccn2C)N2CCCC2)cc1OC` (stereo not given) was tested, and the “Percent Effect” value was 118.2%. For `COc1cccc(OC)c1CNC(Cc1ccsc1)c1ccc(C)cn1` (stereo not given), the “Percent Effect” value was 169.8%. In the case of `Cc1nonc1CN1CC[C@@](O)(C2CCC2)[C@H](C)C1`, the “Percent Effect” value is reported as 2.704%. With `COCC1CN(c2ncc(F)cn2)Cc2cnn(C)c21.O=C(O)C(F)(F)F.O=C(O)C(F)(F)F` (stereo not given) the “Percent Effect” value was 94.8%. `CCN(CC)CC1CN(Cc2cccc(C#N)c2)Cc2nccn2C1.O=C(O)C(F)(F)F.O=C(O)C(F)(F)F` (stereo not given) was tested, and the “Percent Effect” value was 268.5%. In the case of `CN1CCO[C@@H]2CN(C(=O)Cc3cccs3)CC[C@@H]2C1.O=C(O)C(F)(F)F`, the “Percent Effect” value is reported as 104.2%. In the case of `CNS(=O)(=O)CCNC(=O)c1coc(COc2ccc(F)cc2)n1`, the “Percent Effect” value is reported as -18.85%. `NC(=O)CN1CCC(NC(=O)c2ccn(-c3cccc(F)c3)n2)CC1` was tested, and the “Percent Effect” value was -0.7272%. For `CCN(C)c1ncnc2c1CCN(C(=O)c1ccccn1)CC2.O=C(O)C(F)(F)F.O=C(O)C(F)(F)F`, the “Percent Effect” value was -0.1551%. With `Cc1ncccc1-c1cc2cccnc2n1CCCNC(=O)C1CC1.Cl` the “Percent Effect” value was 102.7%. With `CS(=O)(=O)NCC1CCCN(C(=O)c2ccc3c(c2)CCC3)C1` (stereo not given) the “Percent Effect” value was -4.65%. For `c1ccn2c(SCC3CN=C(N4CCOCC4)S3)ncc2c1` (stereo not given), the “Percent Effect” value was 6.715%. In the case of `Cn1ncc2c1CN(C(=O)Cc1ccccn1)CC2COCC1CC1.O=C(O)C(F)(F)F.O=C(O)C(F)(F)F` (stereo not given), the “Percent Effect” value is reported as -6.419%. In the case of `CCN(CC)c1ncccc1CNCc1cc2ccccc2s1`, the “Percent Effect” value is reported as 111.2%. `CN(C(=O)Cn1nc(-c2ccc(F)cc2)oc1=O)c1ccccc1` was tested, and the “Percent Effect” value was -62.32%. With `CCN1CCN(S(=O)(=O)c2cn(C(C)C)cn2)c2ccccc21` the “Percent Effect” value was -8.79%. `CCOc1ccc(Cl)c(C(=O)N2CCN(CCO)CC2)n1` was tested, and the “Percent Effect” value was -4.151%. `Cc1ccc(F)c2c1N(C(=O)c1cn(CC(=O)N(C)C)nn1)CCC2` was tested, and the “Percent Effect” value was 115.7%. For `Cc1ccc(CN(C)C(=O)CN2CCCC(Cn3cncn3)C2)cc1` (stereo not given), the “Percent Effect” value was 90.35%. For `COCc1nn(C)c2c1CN(C(=O)c1ccno1)CC2`, the “Percent Effect” value was 7.505%. With `O=C1CCCN1CCC1CCCCN1C(=O)c1ccc(SCCO)cc1` (stereo not given) the “Percent Effect” value was 10.34%. With `O=C(CC1CCCO1)Nc1ccn(Cc2cccc3cccnc23)n1` (stereo not given) the “Percent Effect” value was -4.253%. In the case of `O=C(c1cccnc1O)N1CCOC(c2ccc(Cl)cc2)C1` (stereo not given), the “Percent Effect” value is reported as -6.348%. In the case of `Cc1cncc(C2CCN(Cc3cccn3C)CC2)n1`, the “Percent Effect” value is reported as 121.9%. In the case of `Nc1ncncc1-c1noc([C@@H]2CCCN2CC2CC2)n1`, the “Percent Effect” value is reported as -1.832%. For `CC(C)C(=O)N1CCC2(COCc3cnc(-c4cccnc4)nc32)C1` (stereo not given), the “Percent Effect” value was 110.7%. For `COCCN1CCCc2sc(C(=O)Nc3ccc(C)nc3)nc21.O=C(O)C(F)(F)F`, the “Percent Effect” value was 8.218%. `Cc1cnn(CC2CCCN2C(=O)c2nccc3ccccc23)c1` (stereo not given) was tested, and the “Percent Effect” value was -8.549%. In the case of `CC(CNC(=O)c1ccc(F)cc1Cl)N1CCCC1` (stereo not given), the “Percent Effect” value is reported as 2.022%. `O=C(c1nnn(-c2ccc(F)cc2)n1)N1CCC(O)CC1` was tested, and the “Percent Effect” value was 1.522%. With `O=C(CS(=O)(=O)Cc1nnnn1C1CC1)NCC1CC1` the “Percent Effect” value was -6.472%. For `CCCNC(=O)C(C)NC(=O)CCc1ccccc1Br` (stereo not given), the “Percent Effect” value was -13.88%. For `CCc1nnsc1C(=O)N1CCCN(Cc2cnn(CC)c2)CC1`, the “Percent Effect” value was -1.096%. In the case of `CCOC(=O)N1CCN(c2nc(NCCO)c3ccccc3n2)CC1`, the “Percent Effect” value is reported as -13.13%. `CN(Cc1csc(-c2cccs2)n1)C(=O)CN1CCOC1=O` was tested, and the “Percent Effect” value was 19.54%. In the case of `CCN(C(=O)c1c(Cl)cnn1CC)C(C)C(N)=O` (stereo not given), the “Percent Effect” value is reported as -13.9%. `CC(=O)Nc1nc(CN2CCOC(Cn3cc(C)cn3)C2)cs1` (stereo not given) was tested, and the “Percent Effect” value was 2.495%. For `c1ccn2c(C3CCCN3Cc3nc(C4CC4)no3)nnc2c1` (stereo not given), the “Percent Effect” value was 89.02%.
